Source: PubChem BioAssay AID488969 (Vanderbilt High Throughput Screening Facility, 2010)
Over roughly 110,000 compounds, “z-score” has its median near -0.1; the highest 2% begin near 2. For the sample, the highest values were picked, then their nearest neighbours and some compounds at random. Activity calls are given as the source filed them.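 The calls were made as follows: active = z-score in the third read window above 3 or below -3; inactive = the rest.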

Each molecule was assayed against Metabotropic glutamate receptor 8 (Rattus norvegicus) (UniProt P70579) (assay: mGluR8 Gi/Go-coupled signaling modulation – cell-based, rat, thallium flux, HTS, primary screen (AID 488969)). Conditions: HEK293 rat mGluR8, GIRK (G protein-gated inwardly rectifying potassium channel) thallium flux, FluoZin2; at 10 µM; stronger effect = higher value; submaximal glutamate (EC20) added with thallium.
Chain of Metabotropic glutamate receptor 8 (Rattus norvegicus) (P70579 whole entry, looked up): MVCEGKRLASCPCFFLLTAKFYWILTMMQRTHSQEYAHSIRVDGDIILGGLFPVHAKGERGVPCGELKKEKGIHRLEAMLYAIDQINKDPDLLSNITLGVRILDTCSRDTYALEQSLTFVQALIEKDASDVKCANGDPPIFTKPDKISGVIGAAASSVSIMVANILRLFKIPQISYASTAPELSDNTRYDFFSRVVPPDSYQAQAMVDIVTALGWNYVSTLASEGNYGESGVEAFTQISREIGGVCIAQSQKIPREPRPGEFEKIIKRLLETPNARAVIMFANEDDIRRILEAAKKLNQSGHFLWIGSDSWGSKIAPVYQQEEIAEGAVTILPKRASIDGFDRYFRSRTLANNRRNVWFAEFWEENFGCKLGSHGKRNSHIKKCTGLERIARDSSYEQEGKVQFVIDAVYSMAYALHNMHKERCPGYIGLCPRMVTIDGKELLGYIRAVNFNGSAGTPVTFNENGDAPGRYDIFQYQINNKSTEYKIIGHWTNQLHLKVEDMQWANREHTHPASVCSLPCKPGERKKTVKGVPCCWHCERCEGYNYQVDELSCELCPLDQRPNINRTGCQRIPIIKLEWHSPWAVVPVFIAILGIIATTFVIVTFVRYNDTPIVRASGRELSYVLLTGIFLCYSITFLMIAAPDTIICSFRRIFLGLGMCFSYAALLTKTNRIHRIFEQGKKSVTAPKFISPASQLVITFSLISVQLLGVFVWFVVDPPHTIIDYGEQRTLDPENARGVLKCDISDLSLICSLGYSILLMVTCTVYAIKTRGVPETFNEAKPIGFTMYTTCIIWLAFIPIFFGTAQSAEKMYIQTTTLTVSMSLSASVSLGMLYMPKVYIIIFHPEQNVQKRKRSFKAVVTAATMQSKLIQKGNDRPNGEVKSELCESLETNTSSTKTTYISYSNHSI

SMILES	z-score
N#C/C(=C\c1ccc(N2CCCC2)c([N+](=O)[O-])c1)c1nc2ccccc2[nH]1	0.221
CCN1CCCC1CNC(=O)C(=O)Nc1ccc(OC)cc1 (stereo unspecified)	0.521
CCCCCCCn1ccc(=N)cc1	-0.268
CCC(=O)N1CCN(c2ccccc2NC(=O)COc2cc(C)ccc2C(C)C)CC1	0.696
CN(C)S(=O)(=O)c1cccc(NC(=O)Cn2cnc3ccccc3c2=O)c1	0.0344
C=CCNC(=S)NNC(=O)c1ccccc1	-0.00102
C/C(=N\NC(=S)NC(C)C)c1ccc(-n2ccnc2)cc1	-0.306
Cc1cc(NC(=O)CSc2nc3sc4c(c3c(=O)n2C)CCCC4)no1	0.943
CCN(C(=O)c1cc2ccccc2oc1=O)c1cccc(C)c1	0.00276
Cc1ccc(F)cc1NC(=O)Cc1nn(C)c(=O)c2ccccc12	-0.0938
CCCCNC(=S)N/N=C/c1cc(C)ccc1C	1.48
CC(C)C(=O)Nc1ccnc(-c2cccnc2)n1	-0.0191
C/C(=N\NC(=O)c1ccc(Cl)cc1)c1ccc(Br)s1	8.88 (active)
Cc1ccc(C)c(NC(=S)c2ccccn2)c1	-0.333
COc1ccc(S(=O)(=O)N(CCc2ccccc2)CC(=O)O)cc1Cl	-0.104
Cc1ccc(C(=O)N2CC(C)OC(C)C2)c(Cl)c1 (stereo unspecified)	-0.0463
CC(=O)Nc1nonc1-c1nc2ccccc2n1N(C(C)=O)C(C)=O	-2.35
COC(=O)c1sccc1NC(=O)CSc1cc(Cl)ccc1Cl	-0.165
Cn1c(=O)[nH]c2cc(Cl)cnc21	0.0453
O=C(NCCCn1ccnc1)Nc1cccc(Cl)c1	0.583
CCNC(=S)Nc1scc(-c2ccccc2)c1C(=O)OCC	6.92 (active)
Cc1cc(C)c2nc(SCC(=O)NCCN3C(=O)CSC3=O)cc(C)c2c1	-0.238

SMILES	z-score
Cc1[nH]n(-c2ccc([N+](=O)[O-])cc2)c(=O)c1N=Nc1nc2ccccc2s1	2.47
O=C1CN(C(=O)CSc2nc3ccccc3n2CCc2ccccc2)c2ccccc2N1	-0.346
CCCC(=O)OCC(=O)Nc1ccccc1Sc1ccccc1	-0.604
COC(=O)CSc1ncnc2c1cnn2Cc1ccccc1	-0.981
COc1ccc2[nH]c(C)c(C(=O)CN3CC(C)OC(C)C3)c2c1 (stereo unspecified)	2.96
CCN(CC)c1ccc(NC(=O)CSc2nc3ccccc3c(=O)[nH]2)cc1	-0.106
COC(=O)C(C)Sc1nnc(Cc2cc(=O)[nH]c(=O)[nH]2)n1-c1ccc(OC)cc1 (stereo unspecified)	0.194
Oc1c(N=Nc2ccccn2)ccc2ccccc12	13.6 (active)
COc1ccc(OCC(=O)Nc2ccc(C)cc2)cc1	-0.351
CC(C1CC1)N(C(=O)NC1CCS(=O)(=O)C1)c1ccccc1 (stereo unspecified)	-0.27
Cc1ccccc1CSCc1nc2ccccc2[nH]1	-0.127
COC(=O)C1=NN(C(=O)c2ccc(C)cc2)C(O)(c2ccc(Cl)cc2)C1 (stereo unspecified)	8.48 (active)
COc1cc(OC)cc(C(=O)Nc2ccc(-c3nc4ccccc4o3)cc2)c1	-0.273
CC1CN(Cc2ccccn2)CCC1=O (stereo unspecified)	-0.215
CC(C)CC(=O)NC(=S)Nc1ccc(Cl)cn1	2.96
N#CC1=C(S)N(c2ccccc2)C(c2ccc(-c3cccc(Cl)c3)o2)NC1=O (stereo unspecified)	-0.292
O=C(NNc1nc(-c2ccccc2)cs1)c1ccccc1	-1.53
CCCC(=O)N1CC(=O)Nc2ccc(F)cc2C1c1ccccc1 (stereo unspecified)	-0.534
O=C(Nc1ccc(Cl)cc1)C1CCC(=O)N1Cc1ccccc1Cl (stereo unspecified)	0.406
CC(C)COC(=O)c1nnsc1NC(=O)Nc1ccccc1	0.142
Cn1cccc1CNC1CCCCC1	0.335
CCOc1ccc(Br)cc1/C(C)=N\NC1=NCCN1	3.75 (active)

SMILES	z-score
CC12CNCC(C)(CN(C(c3ccccc3)c3ccccc3)C1)C2	1.25
COc1cccc(/C=N/n2c(=S)n(C)c3ccccc32)c1OC	2.32
COc1cc(C2NC(=O)NC(O)(C(F)(F)F)C2C(=O)c2cccs2)ccc1O (stereo unspecified)	-0.852
COc1ccc(Cn2nnnc2C(c2ccccc2Cl)N2CCN(C3CCCC3)CC2)cc1 (stereo unspecified)	1.79
c1ccc(-c2ccn3nnnc3n2)cc1	-0.244
COC(=O)c1ccc(CSc2ccc3nnc(-c4cccc(F)c4)n3n2)o1	-0.901
C=CCc1ccccc1OCC(O)CN(CC)CC (stereo unspecified)	0.0462
COc1ccc(C(=O)N/C(=C\c2cccc3ccccc23)C(=O)NCCc2c[nH]c3ccccc23)cc1OC	-1.59
O=C(Nc1ccccc1)N1CCN(c2ccc(C(F)(F)F)cn2)CC1	-0.362
CN1CCN(/C=N/c2c(C#N)cnn2-c2ccccc2)CC1	0.237
C(=N\N1CCN(Cc2ccccc2)CC1)/c1cccs1	-0.298
CCCCCn1nc(-c2ccccc2)c2nc3ccccc3nc21	14.9 (active)
O=C1CN(C(=O)CSc2nc3ccccc3c(=O)n2Cc2ccc(F)cc2)c2ccccc2N1	3.79 (active)
COc1cc2c(C(=O)N3CCN(C)CC3)c(C)n(-c3ccccc3)c2cc1Br	-0.333
S=c1[nH]nc(-c2ccc3ccccc3n2)n1-c1ccccc1Cl	0.0824
CC1CC(C)CN(CCCn2c(=S)[nH]c3ccccc3c2=O)C1 (stereo unspecified)	14.4 (active)
CCOC(=O)c1c(-c2ccc(C)o2)csc1NC(=S)NC(=O)c1ccccc1Br	0.406
CCOC(=O)c1ccc(NC(=S)NC(=O)c2nn(CC)cc2Br)cc1	1.17
CCOC(=O)c1ccc(NS(=O)(=O)c2ccc(SC)cc2)cc1	-0.12
CN1C(=O)NC(c2ccccc2)C2=C1CN(Cc1ccccc1)C2=O (stereo unspecified)	7.33 (active)
CCOC(=O)CC(=O)CSc1nc2c(cc1C#N)CCC2	2.18
O=C(NC(=S)Nc1ccccn1)c1ccc([N+](=O)[O-])cc1	0.166

SMILES	z-score
Cc1ccc(Cn2nnc3c(=O)[nH]c(C4CCN(C(=O)c5cccs5)CC4)nc32)cc1	-0.73
O=C(NCCC1=CCCCC1)C(=O)NCc1ccccc1	-0.143
Cc1ccccc1OCC(=O)NC(=S)Nc1ccc2c3c(cccc13)CC2	0.22
CCOC(=O)N1CCN(c2cc(=O)n(-c3ccc(OCC)cc3)c(=O)[nH]2)CC1	-0.000123
O=C1c2ccccc2C(=O)c2c1ccc(C(=O)N1CCCCC1)c2NCCO	0.68
O=C(Nc1ccccc1C(=O)N/N=C/c1ccco1)c1ccccc1	3.37 (active)
Cc1ccccc1Cn1c(=N)n(CC(=O)c2ccc([N+](=O)[O-])cc2)c2ccccc21	0.33
CCN(CC)C(=O)C1CCCN(C(=O)Nc2ccc(NC(=O)N3CCCC(C(=O)N(CC)CC)C3)cc2)C1 (stereo unspecified)	-0.196
O=c1c2c(nc3c(-c4ccccc4)c[nH]n13)CCCC2	3.66 (active)
CCN(CC)c1ccc(NC(=O)c2nc3nc(C)cc(C(F)F)n3n2)cc1	3.02 (active)
Cn1c(=O)c2cc(S(=O)(=O)N3CCOCC3)ccc2n(C)c1=O	0.139
Cc1c(NC(=O)N(C)C)c(=O)n(-c2ccccc2)n1C	-0.0915
CCCCOc1ccc(NC(=O)C2CC=CCC2C(=O)O)cc1 (stereo unspecified)	-0.0643
COc1ccccc1/C=C/C(=O)NCC(=O)N/N=C/c1cccnc1	0.376
O=C(Nc1nnc(N2CCCCCC2)s1)c1cc(-c2ccc(Br)cc2)on1	-0.0797
CN(C)S(=O)(=O)c1ccc(C(=O)Nc2ccccc2OC(F)(F)C(F)F)cc1	-0.525
CCn1nnc(NC(=O)COc2ccc(C3CCCCC3)cc2)n1	2.13
CCOc1ccccc1C(=O)N(Cc1ccco1)C1CCS(=O)(=O)C1 (stereo unspecified)	0.0514
O=C(NC(=S)N(CCCCO)C1CCCCC1)c1sc2ccccc2c1Cl	9.88 (active)
CC1CN(c2c3c(nc4ncnn24)CCCC3)CC(C)O1 (stereo unspecified)	-0.374
CCN(CC)C(=O)NC(c1ccc(C)c(F)c1)C(Cl)(Cl)Cl (stereo unspecified)	-0.501
Cc1ccc2nc(SCC(=O)Nc3ccc4c(c3)OCCO4)[nH]c2c1	-0.404

SMILES	z-score
CCOc1ccc(/C=N/NC(=O)c2ccccc2NC(=O)c2ccc(OC)cc2)cc1	-0.0531
CCOc1ccc2nc(NC(=O)CS(=O)(=O)c3ccc(C)cc3)sc2c1	-0.503
COc1cc(/C=C/C(=O)OCC(=O)Nc2ccc(C)c(S(=O)(=O)N3CCCCC3)c2)ccc1O	-0.427
CC1CCCCN1c1nnc(NC(=O)c2cc(-c3ccc(Br)cc3)on2)s1 (stereo unspecified)	-0.71
O=C(c1ccc(OCC2CCCO2)cc1)N1CCN(c2ccccc2)CC1 (stereo unspecified)	-0.525
COc1cc(C(=O)Nc2ccc(S(=O)(=O)NC(C)(C)C)cc2)cc(OC)c1OC	-0.258
Cc1cccc(N/C=C/c2onc(C)c2[N+](=O)[O-])c1	1.43
COc1ccc(-c2cc(C(F)(F)F)c3c(n2)sc2c(O)cc(=O)[nH]c23)c(OC)c1	5.32 (active)
COC(=O)C1CCCN1C(=O)c1cccs1 (stereo unspecified)	5.05 (active)
C/C(Cc1ccccc1)=N\NC(=O)c1ccc(F)cc1	0.49
O=C(CCSCCC(=O)NCc1ccco1)NCc1ccco1	-0.212
CCn1c(-c2cc(-c3cc(OC)ccc3OC)nc3ccccc23)n[nH]c1=S	0.132
O=C(NCc1ccncc1)C(=O)Nc1nc(C23CC4CC(CC(C4)C2)C3)cs1	0.792
COC(=O)CN(c1nc(C)cc(OC)n1)S(=O)(=O)c1ccccc1	-0.5
COc1ccc2cnn(Cc3ccccc3)c(=O)c2c1OC	0.037
Cc1csc(=NC(=O)c2ccccc2)n1Cc1ccco1	-0.784
N#Cc1c(N)nc2c3c(sc(=N)c2c1N)NC(=O)CC3c1ccccc1 (stereo unspecified)	-0.0395
COC(=O)c1sccc1NC(=O)c1c(C)cc(=O)oc1C	-0.28
